Laboratory results taken from PubChem BioAssay AID588405 (Sanford-Burnham Center for Chemical Genomics, 2011).
Screen size: about 360,000 compounds; about 6,200 (1.7%) were called active.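 Rule for the calls: active = inhibition of at least 50% at 20 µM; inactive = the rest.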 What follows is part of a selection rich in actives, with near analogues and random picks from the rest.

Experiment: inhibition of PEG-3 promoter activity – cell-based, HeLa, luciferase luminescence, primary screen (AID 588405)
Settings: HeLa PEG-Prom luciferase reporter, overnight, at 20 µM, hits give high values

inhibition, active:
Cc1ccc(NC(=S)NC(NC(=O)Cc2cccc3ccccc23)C(Cl)(Cl)Cl)cc1 (stereo not given) 105%
Cc1oc2c(c1C(=O)N1CCOCC1)C(=O)c1ccccc1C2=O 97.9%
O=C(/C=C/Sc1ncn[nH]1)c1ccc(Cl)cc1 100%
CCCCCCCCCCOC(=O)Cn1c(COc2cccc(OC)c2)[n+](C)c2ccccc21 102%
O=c1oc2ccccc2cc1-c1cn(-c2ccccc2)c(=S)[nH]1 98.7%
Cc1cc(-c2n[nH]c(=S)n2/N=C/C(Br)=C/c2ccccc2)n[nH]1 101%
CCN1CCN(c2nc(Nc3cc(OC)ccc3OC)nc(Nc3cc(OC)ccc3OC)n2)CC1 52.3%
Cc1ccc(-c2nc3ccccc3[nH]2)cc1NC(=O)c1sc2ccccc2c1Cl 50.7%
c1c2c(cc3sc(N4CCCCC4)nc13)OCCO2 80.5%
CC(=O)Nc1ccc(CNc2nc(NCCN(C)C)nc3cc(-c4ccccc4)sc23)cc1 97.3%
CN1CCN(CCCNC(=O)c2ccc(/C=C3\Oc4ccccc4N(Cc4ccc(Cl)cc4)C3=O)cc2)CC1 109%
CCn1c(/C=C/c2ccc([N+](=O)[O-])o2)nc2ccccc2c1=O 93.3%
Cc1ccc(C)c(S(=O)(=O)N2CCN(c3ncnc4sccc34)CC2)c1 58.5%
O=C(Nc1cccc(-c2cccc(Cl)c2)c1)C1CCN(C2CCC2)CC1 53.2%
O=C(/C=C/c1ccc(Cl)c([N+](=O)[O-])c1)c1cccnc1 105%
Cc1nc(Nc2ccc3c(c2)OCCO3)c2nnn(Cc3ccccc3Cl)c2n1 54.7%
CCOC(=O)Nc1ccc2c(c1)N(C(=O)CCCl)c1ccccc1[S@]2=O 84.1%
C/C(=N\NC(=O)Cc1ccc(Cl)cc1)c1ccccn1 104%

inhibition, inactive:
COc1ccc(NC(=O)c2cc(=O)[nH]c3ccccc23)cc1S(=O)(=O)N1CCOCC1 -0.23%
CC(=O)c1cccc(-c2cnc3c(NC=O)cc(-c4ccc(N5CCN(C)CC5)cc4)cn23)c1 -143%
CCCOc1ccc(F)cc1-c1cc(C(=O)Nc2ccc(F)c(Cl)c2)[nH]n1 25.8%
O=C(O)c1cc([N+](=O)[O-])c(Nc2cccc3ccccc23)c([N+](=O)[O-])c1 5.86%
O=C(COC(=O)c1ccc(F)cc1F)Nc1ncccn1 22.2%
CCCC1=Nc2cc(C(=O)NCCN3CCCC3)ccc2Sc2ccccc21 16.7%
COc1ccc(Br)c(Cn2c(C)c(C(=O)NCc3cccs3)sc2=O)c1 7.67%
Cc1nc(C(F)(F)F)ccc1C(=O)N1CCC1(C)C(=O)NS(=O)(=O)c1ccccc1Cl (stereo not given) 7.45%
Cc1ccc(C)c(N2CCN(C(=O)CCCn3c(=O)c4cccn4c4cccnc43)CC2)c1 34.6%
Cc1ccc(Cn2c(C)c(C(=O)NCc3ccccc3C(F)(F)F)sc2=O)cc1 18.5%
Cc1ccc2nc(-c3ccncc3)cc(C(=O)Nc3ccc(OC(F)F)cc3)c2c1 27.7%
CSc1ccccc1NC(=O)COC(=O)CCCOc1ccc(C)cc1 8.63%
COc1ccc(CCNC(=O)c2ccc(CS(=O)(=O)c3ccc(Br)cc3)o2)cc1OC 32.6%
O=C(COc1ccc(-n2cnnn2)cc1)Nc1ccccc1Cl -1.45%
CCNC(=O)C1CCCN(C(=O)c2cc(F)ccc2C)CC1 (stereo not given) 2.54%
COc1ccc(OC)c(S(=O)(=O)N2CCCC(C(=O)NCCc3ccccc3)C2)c1 (stereo not given) 5.79%
COc1ccc(CN(Cc2ccc(OC)cc2)C(=O)c2cccs2)cc1 0.72%
C=CC(=O)Nc1ccc(Nc2ccnc(Nc3ccc(N4CCN(C)CC4)cc3)n2)cc1 20.3%
NS(=O)(=O)c1ccc(CNC(=O)c2cccc(S(=O)(=O)N3CCc4ccccc43)c2)cc1 23.1%
CCc1nc2c(OCCc3cccc(OC)c3)cccn2c1N(C)C(=O)c1ccc(C)cc1 5.31%
O=C(NCC(O)c1nc2ccccc2[nH]1)c1ccc(Br)cc1 (stereo not given) -5.63%
O=C(/C=C/c1ccc(OCc2c(F)cccc2Cl)cc1)N1CCOCC1 -42.8%
Cc1ccc(-c2ccc(=O)n(CC(=O)NCCCN3CCCCC3)n2)cc1 5%
Cc1ccccc1-c1nc(NC(C)C)nc2cc(-c3ccccc3)sc12 7.19%
O=C(CN1C(=O)NC2(CCOc3ccccc32)C1=O)Nc1cccc([N+](=O)[O-])c1 (stereo not given) 10.4%
CC(=O)c1nn(-c2ccccc2)c(=Nc2ccccc2)cc1C 1.9%
CC(Sc1nnc(C2CC2)n1C1CC1)C(=O)Nc1ccc(C(N)=O)cc1 (stereo not given) 0.86%
COc1ccc(-c2nc3ccc(Br)cn3c2Cc2ccc(C)cc2)cc1OC -58.2%
Fc1ccc(-c2ccc(NCCN3CCOCC3)nn2)cc1 -96.4%
COc1ccc(NC(=O)C2Cc3c(-c4ccc(Cl)cc4)ccnc3O2)cc1 (stereo not given) 22.6%
CCn1cc(C(=O)NCC2COc3ccccc3O2)c2cc(OC)c(OC)cc2c1=O (stereo not given) 8.43%
O=C1CC(c2cccc(Br)c2)C2=C(CCCC2=O)N1 (stereo not given) -11.1%
CCCS(=O)(=O)NC(=O)C1(C)CCCN(C(=O)c2ccnc(Cl)c2)C1 (stereo not given) -1.18%
Cc1ccc(NS(=O)(=O)c2cc3c(cc2Br)NC(=O)CO3)cc1C 24.2%
Cc1cc(N/C=C\C(=O)c2ccc(Cl)c(Cl)c2)no1 -233%
CC(C)Oc1ccc(CN2CCC2(C)C(=O)NCc2ccc(C(F)(F)F)cc2)cc1 (stereo not given) 14.4%
COCCNC(=O)C1(C)CCCN(Cc2cccc(F)c2)C1 (stereo not given) 1.57%
O=[N+]([O-])c1ccc(C=Nc2ccc(Cl)cc2Cl)s1 47.5%
CC(C)NC(=O)Nc1ccc2c(c1)C(=O)N([C@H](C)CO)C[C@H](C)[C@@H](CN(C)Cc1ccc(C(F)(F)F)cc1)OCCCC[C@@H](C)O2 12.5%
O=C(Nc1ccc(F)cc1)Nc1nnc([C@H]2C[C@H](O)[C@@H](CO)O2)s1 -5.07%
Cc1onc(NC(=O)c2ccc([N+](=O)[O-])o2)c1Br 14.7%
COc1ccc(S(=O)(=O)N(C)C[C@H]2Oc3c(NC(=O)Nc4ccc5c(c4)OCO5)cccc3C(=O)N([C@H](C)CO)C[C@@H]2C)cc1 -2.6%
COc1ccc(NC(=O)C2Cc3c(-c4ccc5c(c4)OCO5)ccnc3O2)cn1 (stereo not given) 21.4%
CC(C)c1cc(C(=O)NC2CCCCCC2)c2ccccc2n1 -6.57%
S=C(NCCCc1ccccc1)Nc1ccc(Br)cc1 5.05%
Cc1ccsc1C(=O)OCC(=O)Nc1cccc(F)c1 -227%
O=C(NCc1ccccc1)C(c1ccco1)N(C(=O)c1csnn1)c1ccccc1F (stereo not given) 5.02%
O=C1NCC(c2ccccc2)(c2ccccc2)C(=O)N1 -0.6%
Cc1ccccc1-c1n[nH]c(=S)n1/N=C/c1ccc(-c2ccccc2Br)o1 13.5%
CC1(C(=O)NS(=O)(=O)c2ccccc2)CCN1C(=O)c1ccccc1 (stereo not given) 8.86%
O=C(Nc1nnc([C@H]2C[C@H](O)[C@@H](CO)O2)s1)c1cccc(Cl)c1 -8.3%
CCCc1cc(=O)[nH]c(SCC(=O)N2C(C)CCCC2C)n1 (stereo not given) 0.43%
COCCn1c(=S)[nH]c2cc(C(=O)NCCc3ccc(OC)c(OC)c3)ccc2c1=O 17.6%
COc1ccc(-c2cc3c(c4c2ccn4C)C2CCC3C2)cn1 (stereo not given) -6.53%
CCOC(=O)c1cc(-c2sc(NC(=O)c3ccccc3)nc2C)n(Cc2ccccc2)n1 -5.67%
CC(OC(=O)CNC(=O)c1ccc(Cl)c([N+](=O)[O-])c1)C(=O)NCc1ccco1 (stereo not given) 3.12%
CC1(C(=O)NS(=O)(=O)c2ccccc2)CCN1C(=O)C1CCCCC1 (stereo not given) -0.02%
COc1ccc(OCC(O)CNCCNc2nccc(C(F)(F)F)n2)cc1 (stereo not given) 1.34%
COc1ccc(C(CCNCc2ccccc2F)c2ccc(F)cc2)cc1 (stereo not given) 17.7%
CC(=O)Nc1cccc(-c2cc(NC(C)=O)c3ncc(-c4ccccc4)n3c2)c1 20.6%
Cc1cc(C(C)(C)C)cc(C)c1N 6.32%
COc1ccc(Sc2ccc(NC(=O)c3cccc(Cl)c3)cc2C#N)cc1 14.8%
COc1cc(CNCCN(C)C)ccc1OCc1c(F)cccc1Cl 2.85%
Nc1nc(CSc2nnnn2-c2ccccc2)nc(Nc2ccccc2)n1 6.46%
COc1ccc(C(=O)n2nc(-c3ccc(Cl)cc3)nc2N)cc1OC 10.6%
COc1ccc(C)cc1NC(=O)CCS(=O)(=O)c1cccc2nonc12 -14.4%
Cc1oc2cc(Br)c(O)c(Br)c2c1C(=O)c1ccccc1 -69.5%
